PubChem BioAssay (EPA / NIEHS)
Results filed as inconclusive are left out. The source holds several records for some structures; these can differ, active in one and inactive in another. Activity calls are given as the source filed them. Rule for the calls, unless noted: active = hit-call score of the fitted dose curve at least 0.9, where 1 is the maximum; inactive = score below 0.9.

What was measured:
[1] = ATG_M_32_TRANS: Attagene TRANS-FACTORIAL HepG2 Assay for M32 Transcription Factor (Internal Marker) (AID 2282984; active = hit-call score of the fitted dose curve at least 0.9, where 1 is the maximum;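 note: transcript level of a background control reporter unit measured by RT-PCR and capillary electrophoresis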); conditions: HepG2 Attagene TRANS M32 internal marker reporter
In short: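 Capillary electrophoresis of 6-FAM-labelled reporter fragments gives the signal; data fitted for gain over DMSO negative control. Source: HepG2 cells bearing transient multiple reporter transcription units, 24 h exposure.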

[2] = molecular target: Nuclear receptor subfamily 4 group A member 2 (Homo sapiens) (UniProt P43354); experiment: ATG_NURR1_TRANS: Attagene TRANS-FACTORIAL HepG2 Assay for human Nuclear Receptor Related Protein 1 (NURR1) (AID 2282985; active = hit-call score of the fitted dose curve at least 0.9, where 1 is the maximum); conditions: HepG2 Attagene TRANS reporter, mRNA readout
Sequence of Nuclear receptor subfamily 4 group A member 2 (Homo sapiens) (P43354 whole entry, looked up): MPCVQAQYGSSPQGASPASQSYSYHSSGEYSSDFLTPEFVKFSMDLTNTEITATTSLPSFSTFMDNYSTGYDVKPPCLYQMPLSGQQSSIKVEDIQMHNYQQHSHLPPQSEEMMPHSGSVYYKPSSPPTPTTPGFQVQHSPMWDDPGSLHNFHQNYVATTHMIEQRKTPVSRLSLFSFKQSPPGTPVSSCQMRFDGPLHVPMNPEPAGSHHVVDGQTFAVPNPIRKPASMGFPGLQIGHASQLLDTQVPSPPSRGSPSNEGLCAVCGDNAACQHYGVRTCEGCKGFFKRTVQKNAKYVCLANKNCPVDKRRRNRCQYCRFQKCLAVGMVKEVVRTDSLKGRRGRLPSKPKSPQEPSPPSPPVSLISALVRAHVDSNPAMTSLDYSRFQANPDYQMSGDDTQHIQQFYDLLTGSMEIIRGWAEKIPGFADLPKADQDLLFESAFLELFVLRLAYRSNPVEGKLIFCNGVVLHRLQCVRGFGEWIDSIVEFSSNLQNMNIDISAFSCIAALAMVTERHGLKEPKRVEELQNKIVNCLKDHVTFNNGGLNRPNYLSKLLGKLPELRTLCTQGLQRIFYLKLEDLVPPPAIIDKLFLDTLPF
In short: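 HepG2 / transient MRTU transfection / 24 h compound exposure / RT-PCR + CE fluorescence of reporter mRNA / gain-of-signal vs DMSO.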

[3] = molecular target: Transcriptional activator Myb (Homo sapiens) (UniProt P10242); experiment: ATG_Myb_CIS: Attagene CIS-FACTORIAL HepG2 Assay for human Myeloblastosis (Myb) Proto-Oncogene Transcription Factor (AID 2282986); conditions: HepG2 Attagene CIS-FACTORIAL Myb reporter transcription; actives raise or lower the signal
Sequence of Transcriptional activator Myb (Homo sapiens) (P10242 whole entry, looked up): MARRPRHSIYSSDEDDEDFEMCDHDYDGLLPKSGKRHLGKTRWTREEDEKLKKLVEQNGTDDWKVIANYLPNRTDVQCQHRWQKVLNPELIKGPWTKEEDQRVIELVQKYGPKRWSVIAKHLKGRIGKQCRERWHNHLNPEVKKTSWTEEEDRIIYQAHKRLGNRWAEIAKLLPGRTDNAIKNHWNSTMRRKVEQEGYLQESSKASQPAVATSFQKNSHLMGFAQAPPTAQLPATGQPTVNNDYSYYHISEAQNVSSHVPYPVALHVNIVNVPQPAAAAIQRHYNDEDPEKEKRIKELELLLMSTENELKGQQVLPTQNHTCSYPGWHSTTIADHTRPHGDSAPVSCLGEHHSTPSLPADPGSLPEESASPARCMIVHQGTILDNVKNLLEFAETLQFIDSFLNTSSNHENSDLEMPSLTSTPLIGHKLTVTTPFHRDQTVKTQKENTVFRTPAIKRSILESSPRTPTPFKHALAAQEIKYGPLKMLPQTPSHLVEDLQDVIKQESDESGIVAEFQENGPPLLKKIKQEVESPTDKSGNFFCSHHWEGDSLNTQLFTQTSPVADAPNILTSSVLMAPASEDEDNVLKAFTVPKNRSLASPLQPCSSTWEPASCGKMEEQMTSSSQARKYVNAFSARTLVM
In short: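 Transiently transfected HepG2 cells carrying a multiplexed cis-promoter reporter set report endogenous Myb activity after 24 h compound exposure. Reporter mRNA is read by RT-PCR with capillary electrophoresis of fluorescent products, fitted bidirectionally against DMSO.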

[4] = molecular target: Nuclear respiratory factor 1 (Homo sapiens) (UniProt Q16656); experiment: ATG_NRF1_CIS: Attagene CIS-FACTORIAL HepG2 Assay for human Nuclear Respiratory Factor 1 (NRF1) Orphan Gene (AID 2282987); conditions: HepG2 NRF1 cis-element reporter, Attagene multiplex; actives raise or lower the signal
Sequence of Nuclear respiratory factor 1 (Homo sapiens) (Q16656 whole entry, looked up): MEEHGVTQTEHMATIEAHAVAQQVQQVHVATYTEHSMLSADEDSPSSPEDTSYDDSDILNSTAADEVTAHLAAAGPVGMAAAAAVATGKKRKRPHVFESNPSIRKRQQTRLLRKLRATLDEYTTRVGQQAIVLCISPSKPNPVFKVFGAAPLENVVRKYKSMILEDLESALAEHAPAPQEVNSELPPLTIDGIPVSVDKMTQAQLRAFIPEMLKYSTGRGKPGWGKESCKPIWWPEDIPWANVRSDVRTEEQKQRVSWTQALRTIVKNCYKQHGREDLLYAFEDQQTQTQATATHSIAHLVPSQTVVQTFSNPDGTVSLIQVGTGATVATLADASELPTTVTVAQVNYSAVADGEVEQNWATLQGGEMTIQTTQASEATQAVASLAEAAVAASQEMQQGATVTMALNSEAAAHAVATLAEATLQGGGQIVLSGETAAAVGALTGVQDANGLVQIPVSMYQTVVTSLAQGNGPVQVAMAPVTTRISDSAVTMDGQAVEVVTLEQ
In short: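 HepG2 cells transiently transfected with multiple cis-regulated reporter units, exposed 24 h. Reporter mRNAs measured by RT-PCR, fluorescent labelling, HpaI digestion and capillary electrophoresis; bidirectional fitting against DMSO.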

[5] = ATG_NFI_CIS: Attagene CIS-FACTORIAL HepG2 Assay for human Nuclear Factor I (NFI) (AID 2282989); conditions: HepG2 cis-regulatory reporter, NFI response element transcription; actives raise or lower the signal
In short: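 HepG2, transient MRTU, 24 h exposure; RNA→cDNA→PCR→FAM label→HpaI→CE fluorescence. Bidirectional fit, DMSO = baseline.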

[6] = molecular target: Myc proto-oncogene protein (Homo sapiens) (UniProt P01106); experiment: ATG_Myc_CIS: Attagene CIS-FACTORIAL HepG2 Assay for human Myelocytomatosis (Myc) Proto-Oncogene Transcription Factor (AID 2282990); conditions: HepG2, Attagene cis-reporter transcription factor activity; actives raise or lower the signal
Sequence of Myc proto-oncogene protein (Homo sapiens) (P01106 whole entry, looked up, the tested form may be a part): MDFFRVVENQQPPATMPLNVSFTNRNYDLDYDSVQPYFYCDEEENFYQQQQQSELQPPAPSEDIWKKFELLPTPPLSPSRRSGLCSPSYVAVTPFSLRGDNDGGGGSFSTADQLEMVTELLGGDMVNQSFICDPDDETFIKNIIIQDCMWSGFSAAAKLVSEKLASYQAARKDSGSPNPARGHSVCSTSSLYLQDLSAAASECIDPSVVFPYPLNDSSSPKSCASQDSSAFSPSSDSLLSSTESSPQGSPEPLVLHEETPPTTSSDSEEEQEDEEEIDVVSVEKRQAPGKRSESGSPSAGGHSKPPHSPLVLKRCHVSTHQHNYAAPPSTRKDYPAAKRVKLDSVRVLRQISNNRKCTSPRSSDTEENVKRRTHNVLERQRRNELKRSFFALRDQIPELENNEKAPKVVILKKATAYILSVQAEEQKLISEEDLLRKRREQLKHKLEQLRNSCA
In short: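 Read-out: fluorescent reporter mRNA fragments resolved by capillary electrophoresis after RT-PCR. Human HepG2 liver cells carried transfected cis-element reporter units and were dosed for 24 h. Gain or loss of signal fitted relative to DMSO baseline.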

[7] = ATG_NRF2_ARE_CIS: Attagene CIS-FACTORIAL HepG2 Assay for human Nuclear Factor Erythroid 2 Related Factor 2 (NFR2) response to Antioxidant Response Elements (ARE) (AID 2282992); conditions: HepG2 Attagene ARE/NRF2 reporter, transcription factor activity; actives raise or lower the signal;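 for AC50: reporter mRNA level measured by RT-PCR and capillary electrophoresis fluorescence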
In short: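 HepG2 cells transiently transfected with multiplexed cis-element reporter constructs, 24 h after chemical dosing; reporter mRNA quantified by RT-PCR, fluorescent primer extension, HpaI digestion and capillary electrophoresis. Bidirectional fit relative to DMSO.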

[8] = ATG_Oct_MLP_CIS: Attagene CIS-FACTORIAL HepG2 Assay for human Octamer-Binding Transcription Factor (Oct) (AID 2282993); conditions: HepG2 Attagene cis-factorial Oct reporter, mRNA; actives raise or lower the signal
In short: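 Multiplexed cis-reporter assay in human liver HepG2 cells, 24 h incubation. Reporter RNA amplified and labelled, then resolved by capillary electrophoresis; DMSO serves as negative control and baseline.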

[9] = BSK_3C_TissueFactor: BioMAP Diversity Plus: 3C Assay for Tissue Factor Biomarker Activity (AID 2282997); conditions: BioMAP 3C HUVEC, tissue factor biomarker readout; actives raise or lower the signal
In short: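 Human vascular primary cells (umbilical vein endothelium) received test chemical; Tissue Factor was determined by ELISA at 24 h, and both gain and loss of signal versus DMSO were fitted.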

[10] = BSK_3C_uPAR: BioMAP Diversity Plus: 3C Assay for Urokinase-type plasminogen activator receptor (uPAR) Biomarker Activity (AID 2282998); conditions: BioMAP 3C HUVEC, uPAR biomarker ELISA; actives raise or lower the signal
In short: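 Dose primary human umbilical vein endothelial cells, incubate 24 h, measure cell-surface uPAR by ELISA, then fit the signal in both directions against the DMSO negative control.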

[11] = BSK_3C_VCAM1: BioMAP Diversity Plus: 3C Assay for Vascular cell adhesion molecule 1 (VCAM1) Biomarker Activity (AID 2282999); conditions: BioMAP 3C HUVEC, VCAM1 ELISA, cytokine-stimulated; actives raise or lower the signal
In short: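 Human umbilical vein endothelial cells (3C system), biomarker read by ELISA 24 h after dosing; bidirectional fit against DMSO baseline. Cytotoxicity tracked by SRB total-protein staining in parallel cultures at biomarker time.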

[12] = BSK_4H_Eotaxin3: BioMAP Diversity Plus: 4H Assay for Eotaxin 3 Biomarker Activity (AID 2283000); conditions: primary human endothelial cells (HUVEC); actives raise or lower the signal;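 note: CCL26 protein level quantified by ELISA in parallel with SRB cytotoxicity check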
In short: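 Readout is Eotaxin-3 (CCL26) level by ELISA in primary human umbilical vein endothelial cells harvested 24 h after chemical exposure; activity fitted in both directions against DMSO control.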

[13] = molecular target: human Peroxisome Proliferator-activated Receptor alpha (PPARa), PPARA (gene 5465) (UniProt Q07869); experiment: ATG_PPARa_TRANS: Attagene TRANS-FACTORIAL HepG2 Assay for human Peroxisome Proliferator-activated Receptor alpha (PPARa) (AID 2283001; active = hit-call score of the fitted dose curve at least 0.9, where 1 is the maximum)
Sequence of human Peroxisome Proliferator-activated Receptor alpha (PPARa), PPARA (gene 5465) (Q07869 whole entry, looked up, the tested form may be a part): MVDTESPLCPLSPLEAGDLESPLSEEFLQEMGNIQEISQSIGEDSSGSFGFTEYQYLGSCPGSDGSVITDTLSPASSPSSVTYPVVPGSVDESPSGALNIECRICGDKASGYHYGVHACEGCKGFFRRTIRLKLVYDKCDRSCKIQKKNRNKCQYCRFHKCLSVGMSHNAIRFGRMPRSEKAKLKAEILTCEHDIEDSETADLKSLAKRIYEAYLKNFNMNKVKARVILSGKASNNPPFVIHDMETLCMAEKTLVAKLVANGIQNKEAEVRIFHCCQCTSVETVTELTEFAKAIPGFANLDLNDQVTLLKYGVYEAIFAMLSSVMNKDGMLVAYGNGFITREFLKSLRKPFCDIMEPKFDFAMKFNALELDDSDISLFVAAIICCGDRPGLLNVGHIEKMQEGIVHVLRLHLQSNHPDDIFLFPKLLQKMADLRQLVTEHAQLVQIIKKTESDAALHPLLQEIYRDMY
In short: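 Measures transcriptional activity of an exogenous chimeric PPARa-Gal4 protein in transiently transfected HepG2 cells after 24 h dosing. Reporter mRNA quantified via RT-PCR and capillary electrophoresis; DMSO served as negative control.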

[14] = molecular target: Oxysterols receptor LXR-beta (Homo sapiens) (UniProt P55055); experiment: ATG_LXRb_TRANS: Attagene TRANS-FACTORIAL HepG2 Assay for human Liver X Receptor beta (LXRb) (AID 2282981; active = hit-call score of the fitted dose curve at least 0.9, where 1 is the maximum); conditions: HepG2 Attagene TRANS GAL4-LXRb reporter, mRNA
Sequence of Oxysterols receptor LXR-beta (Homo sapiens) (P55055 whole entry, looked up, the tested form may be a part): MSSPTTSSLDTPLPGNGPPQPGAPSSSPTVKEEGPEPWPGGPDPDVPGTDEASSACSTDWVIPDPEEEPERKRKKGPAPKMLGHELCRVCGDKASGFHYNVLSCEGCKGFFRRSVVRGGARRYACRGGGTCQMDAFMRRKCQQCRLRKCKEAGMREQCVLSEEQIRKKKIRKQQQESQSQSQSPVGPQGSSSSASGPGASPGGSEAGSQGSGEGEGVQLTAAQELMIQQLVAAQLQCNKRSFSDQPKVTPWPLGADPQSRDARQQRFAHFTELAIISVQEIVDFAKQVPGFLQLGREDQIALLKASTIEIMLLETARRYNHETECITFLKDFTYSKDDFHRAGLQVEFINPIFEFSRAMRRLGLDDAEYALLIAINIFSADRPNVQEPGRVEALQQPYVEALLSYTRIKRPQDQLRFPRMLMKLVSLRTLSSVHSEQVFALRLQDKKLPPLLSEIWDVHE
In short: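 Gain-of-signal mRNA reporter endpoint, DMSO as negative control. Transiently transfected HepG2 cells carrying the NR-Gal4 chimera and GAL4-UAS reporter units were treated 24 h; transcripts quantified by RT-PCR and capillary electrophoresis fluorescence.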

[15] = molecular target: Hepatocyte nuclear factor 4-alpha (Homo sapiens) (UniProt P41235); experiment: ATG_HNF4a_TRANS: Attagene TRANS-FACTORIAL HepG2 Assay for human Hepatocyte Nuclear Factor 4 alpha (HNF4a) (AID 2282982; active = hit-call score of the fitted dose curve at least 0.9, where 1 is the maximum); conditions: HepG2 HNF4a transactivation reporter, mRNA readout
Sequence of Hepatocyte nuclear factor 4-alpha (Homo sapiens) (P41235 whole entry, looked up, the tested form may be a part): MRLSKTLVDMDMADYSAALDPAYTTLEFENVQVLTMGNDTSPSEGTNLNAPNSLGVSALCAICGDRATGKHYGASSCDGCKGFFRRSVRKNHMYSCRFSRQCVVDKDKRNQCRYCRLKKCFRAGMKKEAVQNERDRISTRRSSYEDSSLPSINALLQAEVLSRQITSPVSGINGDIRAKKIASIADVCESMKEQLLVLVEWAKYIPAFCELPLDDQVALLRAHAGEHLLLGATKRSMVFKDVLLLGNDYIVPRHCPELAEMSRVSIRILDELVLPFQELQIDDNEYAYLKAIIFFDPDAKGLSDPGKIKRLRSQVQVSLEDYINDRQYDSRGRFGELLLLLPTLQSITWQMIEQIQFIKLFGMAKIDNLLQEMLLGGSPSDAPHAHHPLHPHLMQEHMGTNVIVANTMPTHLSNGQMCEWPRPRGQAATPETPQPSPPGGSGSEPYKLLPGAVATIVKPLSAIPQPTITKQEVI
In short: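 Gain-of-signal mRNA induction, relative to DMSO vehicle, was read after 24 h compound treatment of HepG2 cells bearing transfected GAL4-UAS reporters. Detection used RT-PCR, 6-FAM primer extension and capillary electrophoresis.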

[16] = ATG_NF_kB_CIS: Attagene CIS-FACTORIAL HepG2 Assay for human Nuclear Factor Kappa B (NF-kB) (AID 2282991); conditions: HepG2 Attagene cis-factorial NF-kB reporter mRNA; actives raise or lower the signal
In short: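 HepG2 cells transfected with cis-promoter-driven reporter units, so endogenous transcription factor activity is measured. Reporter mRNA quantified 24 h after dosing by RT-PCR and capillary electrophoresis, with bidirectional fitting against DMSO.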

[17] = ATG_M_06_TRANS: Attagene TRANS-FACTORIAL HepG2 Assay for M06 Transcription Factor (Internal Marker) (AID 2282983; active = hit-call score of the fitted dose curve at least 0.9, where 1 is the maximum); conditions: HepG2 Attagene TRANS M06 internal marker reporter
In short: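 After a 24 h chemical treatment of transfected HepG2, RNA underwent DNase I treatment, reverse transcription and reporter-specific PCR; labelled, HpaI-digested products were sized by capillary electrophoresis. Signal increase relative to DMSO defined activity.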

Measured: AC50

CC(C)(C)c1ccccc1
not listed: [14] | [15] | [16] | [17]
inactive: all other assays above

O=Cc1ccccc1C=O
not listed: [15] | [16] | [17]
inactive: all other assays above

NC=O
not listed: [1] | [17]
inactive: all other assays above

CC(=O)O
not listed: [14] | [15] | [16]
inactive: all other assays above

CC(C)NCC(O)c1ccc(O)c(O)c1 (stereo not given)
not listed: [1] | [13] | [14] | [15] | [16] | [17]
inactive: all other assays above

OCC(O)CO
inactive: [9] | [10] | [11] | [12]

O=C1OC(c2ccc(O)cc2)(c2ccc(O)cc2)c2ccccc21
inactive: [3] | [4] | [9] | [12]
active: [5] 22.8 µM | [6] 180 µM | [16] 176 µM | [7] 177 µM | [8] 26.2 µM | [10] 14.6 µM | [11] 29.7 µM

O=C(O)c1[nH]n(-c2ccc(S(=O)(=O)O)cc2)c(=O)c1N=Nc1ccc(S(=O)(=O)O)cc1
not listed: [1] | [2] | [14] | [15] | [17]
inactive: all other assays above

C/C=C/c1ccc(OC)cc1
not listed: [1] | [2] | [14] | [17]
inactive: all other assays above

CC(=O)CC(c1ccccc1)c1c(O)c2ccccc2oc1=O (stereo not given)
inactive: [14] | [1] | [2] | [3] | [4] | [5] | [6] | [7] | [8] | [9] | [10] | [11] | [12] | [13]
active: [7] 27 µM

C/C=C/C=C/C(=O)O
not listed: [2] | [13] | [14] | [16] | [17]
inactive: all other assays above

Cc1cn([C@H]2C=C[C@@H](CO)O2)c(=O)[nH]c1=O
not listed: [1] | [13] | [14] | [15] | [16] | [17]
inactive: all other assays above
